# Assay results from PubChem BioAssay AID651813 (National Center for Advancing Translational Sciences (NCATS), 2012).
# Hit rate of the full screen: of about 2,100 compounds, about 1,100 (52%) were called active. Another 27% or so got no clear call; they are omitted. Calls come from the whole dose curve; as a rule, active = well fitted inhibition curve with a large enough effect; inconclusive = small, poorly fitted or top-dose-only effect; inactive = no such curve, though single readings can be large or run the other way. So high a share suggests a set chosen from earlier hits. The list shows a part of the results.
# Target: DNA dC->dU-editing enzyme APOBEC-3G (Homo sapiens) (UniProt Q9HC16)
# Test: qHTS for inhibitors of Vif-A3G interactions: Cherry picks counterscreen;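 note: hits raise yellow fluorescence by blocking Vif-driven A3G-eYFP degradation; nearly all actives have a fitted effect of over 70% in size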;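 for max response: max response given as percent of control signal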
# Settings: HeLa A3G-eYFP + Vif (tagged APOBEC3G with the HIV-1 protein that degrades it), eYFP fluorescence, 24 h
# In short: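 HeLa cells stably expressing A3G-eYFP and Vif were treated for 24 h at 37 deg C with compounds at several concentrations; yellow fluorescence (Ex 488 nm, Em 500-530 nm) read by Acumen Explorer, MG132 as positive control.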
# Potency is the fitted concentration of half-maximal effect.
# DNA dC->dU-editing enzyme APOBEC-3G (Homo sapiens), sequence (Q9HC16 whole entry, looked up): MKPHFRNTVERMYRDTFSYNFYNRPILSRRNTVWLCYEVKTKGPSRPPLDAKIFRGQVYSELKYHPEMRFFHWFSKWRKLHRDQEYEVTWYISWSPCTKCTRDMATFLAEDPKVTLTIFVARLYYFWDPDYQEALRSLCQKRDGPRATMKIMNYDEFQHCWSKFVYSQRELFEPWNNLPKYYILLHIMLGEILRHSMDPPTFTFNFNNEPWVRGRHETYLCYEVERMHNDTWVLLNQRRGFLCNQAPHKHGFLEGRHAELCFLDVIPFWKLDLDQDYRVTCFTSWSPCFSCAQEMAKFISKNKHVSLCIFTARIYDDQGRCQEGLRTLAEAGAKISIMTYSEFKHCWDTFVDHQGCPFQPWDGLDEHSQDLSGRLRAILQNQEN
Structure (SMILES),Potency,max response
Cc1cc(NC(=O)/C(C#N)=C/c2ccc(-c3ccc(SC(F)F)cc3)o2)n(-c2ccccc2)n1,4.61 µM (active),
N#CCSc1ccccc1NC(=O)COc1ccc(-c2nnco2)cc1,12.5 µM (active),
CCN(CC)c1ccc2cc(-c3nc(-c4cc(OC)c(OC)c(OC)c4)no3)c(=O)oc2c1,0.517 µM (active),
CCOC(=O)/C=c1\s/c(=C\c2c(OC)ccc3ccccc23)c(=O)n1CC(=O)NCC1CCCO1 (centres undefined),14.6 µM (active),
Cc1cc(NC(=O)COC(=O)c2ccc(S(=O)(=O)N3CCCc4ccccc43)cc2)no1,4.44 µM (active),
CSc1cccc(NC(=O)c2cc3c(COC(C)=O)cnc(C)c3oc2=O)c1,,2.84% (inactive)
CCc1ccc(C2=NN(S(C)(=O)=O)C(c3cccs3)C2)cc1 (centres undefined),14 µM (active),
O=c1[nH]c(NCc2ccco2)nnc1Cc1ccccc1Cl,15.8 µM (active),
COc1ccc(CN(C(C)=O)c2cccc(C)c2C)cc1,17.7 µM (active),
COc1ccc(OC)c(/C=C/c2nc3ccccc3[nH]c2=O)c1,7.31 µM (active),
Cc1sc2nc(SCC(=O)N3CCOCC3)[nH]c(=O)c2c1-c1ccccc1,,-5.17% (inactive)
Cc1ccccc1OCCc1c(C)[nH]c(=S)[nH]c1=O,2.5 µM (active),
COc1ccccc1N1C(=O)c2cccc3c(C(=O)O)ccc(c23)C1=O,,6.39% (inactive)
CCOc1cc(-c2nnc(SCC(=O)NCc3ccccc3)nc2-c2ccc(OC)c(OCC)c2)ccc1OC,2.31 µM (active),
CN(C)c1ccc2ccc3cccc4ccc1c2c34,13 µM (active),
CCOc1ccc(NC(=O)N2CC=C(c3c[nH]c4ccccc34)CC2)cc1,18.4 µM (active),
CC(=O)N/N=C/c1cc(C(C)C)cc(/C=N/NC(C)=O)c1O,18.4 µM (active),
CCOc1cc(Br)cc(/C=C2\SC(=Nc3ccccc3)NC2=O)c1O,,-7.55% (inactive)
O=C(Nc1ccc([N+](=O)[O-])cc1)C(Cc1ccccc1)N1C(=O)c2cccc3cccc(c23)C1=O (centres undefined),8.86 µM (active),
C=C(C(=O)c1ccccc1)C(C)C(=C)C(=O)c1ccccc1,8.86 µM (active),
Cc1ccc(/C=N/NC(=O)c2cc(C)oc2C)cc1,9.94 µM (active),
C/C(=N\Nc1nccnc1Cl)c1ccc(Cl)c(Cl)c1,,-0.872% (inactive)
O=[N+]([O-])c1ccc(N=Nc2ccc(O)c3ccccc23)cc1,11.2 µM (active),

Structure (SMILES),Potency,max response
CC(=O)/C(N=Nc1cc(C)ccc1O)=C(\C)O,20.6 µM (active),
COc1ccc(C)cc1Nc1c2c(nc3ccccc13)CCC2,0.886 µM (active),
CCCN1C(=O)S/C(=C\c2ccc(N3CCOCC3)o2)C1=O,2.23 µM (active),
O=C(NCc1ccccc1)C(=O)NCC1COc2ccccc2O1 (centres undefined),12.5 µM (active),
Cc1ccc2[nH]cc(/C=C/c3cc[n+](C)cc3)c2c1,1.4 µM (active),
O=C1/C(=C/c2c[nH]c3ccccc23)CCC/C1=C\c1c[nH]c2ccccc12,20.6 µM (active),
CCS(=O)(=O)c1nn2c(N)c(/C=C3/C=CC(=O)C(OC)=C3)c(=O)nc2s1,,52.9% (inactive)
CC(NC(=O)c1ccc(Nc2nc3ccccc3n3nnnc23)cc1)c1ccccc1 (centres undefined),20.6 µM (active),
COc1cc(/C=C2\COC/C(=C\c3cc(OC)c(OC)c(OC)c3)C2=O)cc(OC)c1OC,3.14 µM (active),
COc1ccc2nc3ccccc3nc2c1NC(=O)c1ccc(Br)cc1,14.6 µM (active),
CN1/C(=C\C=C2/SC(=S)N(CC(=O)O)C2=O)C(C)(C)c2ccccc21,,52.2% (inactive)
Cc1nc2ccc(NC(=O)c3cc(S(=O)(=O)N(C)c4ccccc4)ccc3Cl)cc2s1,16.4 µM (active),
CN(C)c1ccc(/C=C2\SC(=S)N(Nc3ncc(C(F)(F)F)cc3Cl)C2=O)cc1,5.17 µM (active),
Cn1c(N)c(-c2ccccc2)c2ccc([N+](=O)[O-])cc2c1=O,5.59 µM (active),
O=C(NCc1ccccc1)C1Cc2c(-c3cccc(F)c3)ccnc2O1 (centres undefined),1.4 µM (active),
COc1ccc(NC(=O)c2sc3nc(-c4ccc(OC)cc4)cc(C(F)(F)F)c3c2N)cc1,1.3 µM (active),
CN1CCC(OC(=O)c2cc3cc(Cl)cc(Cl)c3oc2=O)CC1,,17.4% (inactive)
COCCN(CCOC)Cc1c(O)ccc2c1O/C(=C\c1ccc(C)o1)C2=O,,-11.8% (inactive)
CC(C)(C)OC(=O)NC(Cc1ccccc1)C(=O)N1CCC(C(=O)NCC(=O)Nc2ccc(F)cc2)CC1 (centres undefined),23.1 µM (active),
CN(C)c1ccc(/C=C/c2ccnc3ccc(I)cc23)cc1,5.17 µM (active),
Cc1cccc(/C=C/C(=O)c2ccc([N+](=O)[O-])o2)c1,,-131% (inactive)
CC1CC(C)CN(CC(=O)c2c[nH]c3ccccc23)C1 (centres undefined),18.4 µM (active),
COc1cc(N(C)C)c(OC)cc1/C=C/c1ccnc2ccccc12,23.1 µM (active),

Structure (SMILES),Potency,max response
O=C1C=CC(O)(c2cc(=O)c3c(O)cc(O)cc3o2)C=C1,7.9 µM (active),
N#C/C(=C\c1ccccc1[N+](=O)[O-])C(=O)NCc1ccccc1,,2.31% (inactive)
Cc1cn2c(N)c(C=C3C=C(Cl)C(=O)C(Cl)=C3)c(=O)nc2s1,,34.2% (inactive)
Cc1cc(C)cc(C(=O)N2CC(=O)Nc3ccccc32)c1,0.704 µM (active),
CCN(CC)c1ccc(/C=C/C(=O)c2ccc(Br)cc2)cc1,,26.9% (inactive)
CCN(CC(=O)NCc1ccc(F)cc1)C(=O)/C=C/c1ccc(OC)c(S(=O)(=O)NC(C)C)c1,3.53 µM (active),
CC(=O)c1cccc(NC(=O)C2CCCN(S(=O)(=O)c3cccc4nonc34)C2)c1 (centres undefined),,11.2% (inactive)
CCC(C)Sc1cc(-c2nc3ccccn3c2NC2CCCCC2)ccc1OC (centres undefined),,6.89% (inactive)
O=C(O)c1cc(-c2ccc(/C=C3/SC(=S)N(Cc4ccccc4)C3=O)o2)ccc1Cl,18.4 µM (active),
N#Cc1c(-c2ccccc2F)cc(C2CC2)nc1SCC(=O)c1cccs1,14 µM (active),
N#Cc1ccc(-c2cccnc2)nc1SCC(=O)c1ccccc1,2.91 µM (active),
O=c1[nH]c2ccccc2n2c(=S)[nH]nc12,,-15.5% (inactive)
COc1ccc(-c2ccnc(-c3ccc(O)cc3)n2)cc1,1.58 µM (active),
Nc1c(C(=O)c2ccc(Cl)cc2)sc2nc3c(cc12)CCC3,16.4 µM (active),
CCOC(=O)c1[nH]c(C)c(C(=O)Nc2ccccc2C)c1C,6.27 µM (active),
CC(C)N1CCc2c(sc(NC(=O)c3ccc(S(=O)(=O)N4CCOCC4)cc3)c2C#N)C1,8.2 µM (active),
COCCOC(=O)c1[nH]c2c(c1C)C(=O)CC(c1ccccc1)C2 (centres undefined),0.994 µM (active),
COc1ccc2ccccc2c1C1NC(=O)c2ccccc2N1 (centres undefined),4.98 µM (active),
C=CCSc1nc2sc3c(c2c(=O)n1CC)CCC3,,-26.5% (inactive)
O=c1[nH]c(-c2cccnc2)nc2sc(-c3ccccc3)cc12,0.627 µM (active),
COc1cc(C2C(C#N)=C(N)Oc3cc(O)ccc32)cc2c1OCO2 (centres undefined),11.2 µM (active),
CN(C)c1ccc(/C=C/c2ccnc3c(N)cccc23)cc1,14.6 µM (active),
CSc1ccc(/C=N/NC(=O)c2ccccc2Cl)cc1,12.5 µM (active),

Structure (SMILES),Potency,max response
Cc1ccc2nc(/C(C#N)=C/c3ccc(-c4cccc(Cl)c4)o3)[nH]c2c1,8.2 µM (active),
CCCCCCn1c(=O)[nH]c2nc3cc(N)ccc3nc2c1=O,,36.1% (inactive)
CCOc1ccc(CN2C(=O)c3ccccc3Sc3ccc(C(=O)O)cc32)cc1,4.61 µM (active),
CCN(Cc1ccccc1)c1ccc(/C=C/c2nccc3ccccc23)cc1,13 µM (active),
N#Cc1cccn1-c1nccc(-c2cccs2)n1,8.86 µM (active),
CCOC(=O)C1C(=O)C=C(/C=C/c2ccc(N(C)C)cc2)CC1c1ccccc1 (centres undefined),4.61 µM (active),
COc1ccc(Nc2nc3cc(C)ccc3cc2C#N)c(OC)c1,1.58 µM (active),
COc1ccc(NC(=O)c2sc3nc4c(cc3c2N)CN(Cc2ccccc2)CC4)c(OC)c1,18.4 µM (active),
COc1ccc(C(=O)N/N=C/c2cc(Br)ccc2O)cc1OC,,-1.25% (inactive)
O=C(Cc1n[nH]c(=O)c2ccccc12)OCC(=O)c1ccc2c(c1)OCCO2,2.8 µM (active),
COc1ccccc1C(=O)N1CCN(c2cccc(Cl)c2)CC1,1.4 µM (active),
Clc1ccccc1/C=N/NC1=Nc2cccc3cccc1c23,9.2 µM (active),
O=C(Cn1ncc(Cl)c(Cl)c1=O)N1CCN(S(=O)(=O)c2ccc3ccccc3c2)CC1,11.2 µM (active),
NC(=O)C1CCN(c2nc3ccccc3nc2NS(=O)(=O)c2ccc(Br)cc2)CC1,,-5.92% (inactive)
COc1ccc(-n2c(O)c(/C=N/NS(=O)(=O)c3ccc(C)c([N+](=O)[O-])c3)c3ccccc3c2=O)cc1OC,4.61 µM (active),
Cn1c(=O)c(N)c2c3c(c(Br)ccc31)C(=O)c1ccccc1-2,,44.6% (inactive)
O=C(N/N=C\C=C\c1ccc([N+](=O)[O-])o1)c1cccs1,14 µM (active),
O=C(COc1ccccc1)NC(=S)Nc1cccc2c(O)cccc12,,-0.841% (inactive)
COc1ccc(OC)c(NC(=O)c2cc(-c3cc(C)cc(C)c3O)n[nH]2)c1,,-1.73% (inactive)
O=[N+]([O-])c1ccc(C2=NN(c3ccccc3)C(c3ccco3)C2)cc1 (centres undefined),0.498 µM (active),
